Article PMC4336329 (PLoS ONE, 2015)
The campaign covered roughly 310,000 compounds. About 14,000 (4.5%) showed an effect of 50% or more. Effects have a minus sign here. The entries come from a sample that favours strong results as a whole.

Target: human ether-à-go-go-related gene (hERG) potassium channel (human, UniProt Q12809)
Assay: primary screen, population patch clamp on CHO cells stably expressing hERG; higher = less effect of the substance
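Further: peak tail current of the secondary pulse compared with the same well before compound.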

human ether-à-go-go-related gene (hERG) potassium channel, sequence (Q12809 whole entry, looked up): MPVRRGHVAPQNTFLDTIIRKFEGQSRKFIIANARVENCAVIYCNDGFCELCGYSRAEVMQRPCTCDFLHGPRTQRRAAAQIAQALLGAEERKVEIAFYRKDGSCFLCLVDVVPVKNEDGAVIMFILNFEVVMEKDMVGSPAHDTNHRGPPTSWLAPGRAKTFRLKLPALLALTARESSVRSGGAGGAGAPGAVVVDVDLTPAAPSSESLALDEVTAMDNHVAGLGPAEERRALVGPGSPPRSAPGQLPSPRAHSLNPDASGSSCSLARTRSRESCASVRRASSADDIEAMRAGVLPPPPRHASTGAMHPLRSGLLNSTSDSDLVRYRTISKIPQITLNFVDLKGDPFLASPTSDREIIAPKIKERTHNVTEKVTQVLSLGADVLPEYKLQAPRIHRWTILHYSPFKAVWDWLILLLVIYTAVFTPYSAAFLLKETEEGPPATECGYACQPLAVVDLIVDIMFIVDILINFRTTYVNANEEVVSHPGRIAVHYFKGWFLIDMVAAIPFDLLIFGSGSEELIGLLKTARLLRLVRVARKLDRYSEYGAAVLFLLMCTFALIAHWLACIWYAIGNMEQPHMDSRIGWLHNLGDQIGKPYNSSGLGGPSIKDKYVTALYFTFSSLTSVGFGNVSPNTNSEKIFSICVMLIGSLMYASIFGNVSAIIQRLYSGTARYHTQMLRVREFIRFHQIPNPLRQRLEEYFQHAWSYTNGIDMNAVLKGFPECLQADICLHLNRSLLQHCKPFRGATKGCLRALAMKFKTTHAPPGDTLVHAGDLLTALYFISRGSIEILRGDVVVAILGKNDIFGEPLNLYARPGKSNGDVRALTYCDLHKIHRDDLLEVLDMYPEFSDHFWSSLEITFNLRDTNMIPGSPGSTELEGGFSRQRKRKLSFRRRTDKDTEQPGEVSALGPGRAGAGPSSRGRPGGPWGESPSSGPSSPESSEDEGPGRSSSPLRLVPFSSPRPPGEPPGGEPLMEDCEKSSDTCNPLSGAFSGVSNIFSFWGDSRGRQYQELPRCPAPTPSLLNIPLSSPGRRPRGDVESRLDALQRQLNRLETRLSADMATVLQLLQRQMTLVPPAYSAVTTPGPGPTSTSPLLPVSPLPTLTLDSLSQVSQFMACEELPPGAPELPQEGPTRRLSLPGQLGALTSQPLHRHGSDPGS

SMILES	hERG current change (%, negative = inhibition) at 10uM
O=C(CN1CCC(C(O)(c2ccccc2)c2ccccc2)CC1)Nc1ccccc1	-42.1%
COc1cccc(CNC(=O)COC(=O)c2cc([N+](=O)[O-])ccc2N2CCCC2)c1	-56.9%
Cc1ccc(OC(C)C(=O)N2CCCc3ccccc32)cc1 (stereo not shown)	-16.3%
CCOC(=O)c1cnc2c(OC)cccc2c1N1CC(C)CC(C)C1 (stereo not shown)	-17.1%
COc1ccc(NC(=O)COC(=O)c2cc([N+](=O)[O-])ccc2N2CCOCC2)cc1	-29.3%
O=C1C(=O)N(CCc2c[nH]c3ccccc23)C(c2cccnc2)/C1=C(/O)c1ccccc1 (stereo not shown)	2.24%
O=C1C=C(c2cc3ccccc3s2)C[C@@H](c2ccc(F)cc2)C1	5.01%
O=C(Cc1ccc(F)cc1)N1CCC(CC2CC(c3cccc(Br)c3)=NO2)(C(=O)NCC2CCCCC2)CC1 (stereo not shown)	-8.67%
COc1cc(Br)c(-c2sc(Nc3ccccc3)n[n+]2-c2ccccc2)cc1OC.[Cl-]	-68.7%
COc1ccc(N2CCN(c3cc(C)c4ccc(O)cc4n3)CC2)cc1	-24.4%
CCOC(=O)c1cc(=O)[nH]c2ccccc12	19%
C/C(=N/NS(=O)(=O)c1ccc(C(C)(C)C)cc1)c1ccc2c(c1)OCO2	-3.17%
CCCn1nc(C(=O)OCC(=O)Nc2cccc(OC)c2)c2ccccc2c1=O	3.96%
COC(=O)C1(C)NC(c2ccco2)C2C(=O)N(c3ccc(C)cc3)C(=O)C21 (stereo not shown)	-22.5%
O=C(CN1C(=O)NC2(CCCCCC2)C1=O)Nc1ccc2c(c1)CCC2	-5.72%
COc1ccc(NC(=O)C/C(C)=N/NC(=O)c2ccncc2)c([N+](=O)[O-])c1	-59.8%
c1ccc2c(c1)ncn2-c1ncnc2sc3c(c12)CCCC3	-27.2%
Cc1cc(Cl)nc(Cl)c1C(=O)NC(=O)NCCC(C)C	6.83%
COc1cccc(-c2noc(CCC(=O)NC3CCCC3)n2)c1	7.42%
CC(C)(C)c1ccc(C(=O)N2CCC3(CC2)NCCc2[nH]cnc23)cc1	-8.51%
O=C(c1ccc(Cl)cc1Cl)N1CCC(c2nc3c(nnn3Cc3ccco3)c(=O)[nH]2)CC1	-69%
CCN(CC(=O)NCc1ccc(Cl)cc1)C(=O)COc1cccc(Cl)c1	-73.5%
CCCN(c1ccccc1C(=O)O)S(=O)(=O)c1ccc2c(c1)n(C)c(=O)n2C	19.8%
N#Cc1ccc(N2CCN(c3ccc(F)cc3)CC2)cc1	-16.9%
O=C(CCCOc1ccc(Cl)cc1)Nc1cccc(C(=O)O)c1	13%
